# Experimental data published in the supplement of paper PMC5919970.
# Structures can show the parent of a compound that is named as a salt. The full ranking holds about 2,000 compounds; the median of “fractional viability relative to vehicle” is about 0.91, and the lowest 2% start at about 0.045. This excerpt belongs to a sample that is enriched for the lowest values.
# Tested on: TYKNU
# Assay: fractional viability relative to vehicle; TYKNU is a high-grade serous ovarian cancer line; higher = less growth inhibition
# Conditions: 72 h
# Method in brief: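 TYKNU control cells or lentiCRISPRv2 knockout derivatives were plated at 500 cells per well in duplicate into drug-stamped 384-well plates holding a ~2100-compound library at 2 or 10 μM. Culture was in RPMI 1640 with 10% FBS at 37 °C in 5% CO2, with 72 h of drug treatment. Viability was measured by Cell Titer Glo luminescence, and the averaged duplicate treatment wells were normalised to duplicate control wells at the same plate position.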
# [1] = 2uM, genotype: DNM1L knockout (sgDNM1L #1)
# [2] = 2uM, genotype: sgCTRLA1 (non-targeting control)
# [3] = 10uM, genotype: DNM1L knockout (sgDNM1L #1)
# [4] = 10uM, genotype: sgCTRLA1 (non-targeting control)
SMILES,fractional viability [1],fractional viability [2],fractional viability [3],fractional viability [4]
O=C(/C=C\n1cnc(-c2cc(C(F)(F)F)cc(C(F)(F)F)c2)n1)NNc1ccccn1 [Verdinexor (KPT-335)],0.137,0.13,0.162,0.121
C[C@@H]1O[C@@H](O[C@H]2[C@H](Oc3cc(O)c4c(c3)O[C@H](c3ccc(O)cc3)CC4=O)O[C@H](CO)[C@@H](O)[C@@H]2O)[C@H](O)[C@H](O)[C@H]1O [Naringin],0.915,1.12,0.827,1
CN1CCC(Nc2nc(Nc3ccc(Oc4ccccc4)cc3)c3c(=O)[nH]cc(Br)c3n2)CC1,0.131,0.279,0.0286,0.0109
c1nc2c(NC3CCCCC3)nc(Nc3ccc(N4CCOCC4)cc3)nc2[nH]1 [Reversine],0.545,0.579,0.229,0.216
C=C1CC[C@H](O)C/C1=C/C=C1\CCC[C@]2(C)[C@@H]([C@H](C)/C=C/[C@H](C)C(C)C)CC[C@@H]12 [Vitamin D2],1.19,1.02,0.175,0.739
O=C1NC(=O)/C(=C/c2cccc(C(F)(F)F)c2)S1,0.748,0.945,0.687,0.786
COc1ccc2c(c1)CCC1C2CCC2(C)C(NCCCCCCN3C(=O)C=CC3=O)CCC12 (configuration not stated),0.849,0.972,0.942,0.781
C[C@H]1O[C@@H](n2cc(F)c(=O)[nH]c2=O)[C@H](O)[C@@H]1O [Doxifluridine],1.11,1.13,0.893,1.06
CCCCc1oc2ccc(NS(C)(=O)=O)cc2c1C(=O)c1ccc(OCCCN(CCCC)CCCC)cc1 [Dronedarone HCl],0.712,0.919,0.0442,0.0545
CCCCc1oc2ccccc2c1C(=O)c1cc(I)c(OCCN(CC)CC)c(I)c1 [Amiodarone HCl],0.996,1.07,0.736,0.965
CN(CCOc1ccc(NS(C)(=O)=O)cc1)CCc1ccc(NS(C)(=O)=O)cc1 [Dofetilide],0.999,0.981,0.838,0.933
CN(C)c1nc(N(C)C)nc(N(C)C)n1 [Altretamine],1.05,1.07,0.977,1.03
CNC(=O)c1ccccc1Oc1nc(Nc2cc(OC)c(OC)c(OC)c2)ncc1Br,0.847,0.94,0.581,0.589
CN(CC(=O)N(Cc1ccc(C2CCCCC2)cc1)c1ccc(C(=O)O)cc1)S(=O)(=O)c1c(F)c(F)c(F)c(F)c1F,0.435,0.661,0.042,0.0176
FC(F)(F)c1ccc(/C=C/c2nc(COc3ccc(CCCCn4ccnn4)cc3)co2)cc1 [Mubritinib (TAK 165)],0.716,0.534,0.545,0.517
O=C1CCC[C@@H]2[C@H]3CCC[N+]4([O-])CCC[C@@H](CN12)[C@@H]34 (some centres not stated) [Oxymatrine],0.927,1.15,0.812,1.1
CC1=CC(=O)NS(=O)(=O)O1 [Acesulfame Potassium],1.16,1.13,0.791,1.17
CC(C)(C)c1ccc(S(=O)(=O)/C=C/C#N)cc1,0.119,0.091,0.0418,0.0217
Cc1ccc(S(=O)(=O)/C=C/C#N)cc1,0.0925,0.0355,0.0225,0.01
C/C=C1/[C@H](O[C@@H]2O[C@H](CO)[C@@H](O)[C@H](O)[C@H]2O)OC=C(C(=O)OC)[C@H]1CC(=O)OCCc1ccc(O)c(O)c1 [Oleuropein],0.773,0.978,0.843,0.774

SMILES,fractional viability [1],fractional viability [2],fractional viability [3],fractional viability [4]
CC[C@H](C)C[C@H](C)CCCCCCCCC(=O)N[C@H]1C[C@@H](O)[C@@H](NCCN)NC(=O)[C@@H]2[C@@H](O)CCN2C(=O)[C@H]([C@H](O)CCN)NC(=O)[C@H]([C@H](O)[C@@H](O)c2ccc(O)cc2)NC(=O)[C@@H]2C[C@@H](O)CN2C(=O)[C@H]([C@@H](C)O)NC1=O [Caspofungin Acetate],0.98,1.17,0.637,1.01
Cc1ncc(Cl)cc1NCc1ccc(C(=O)N[C@@H](CC2CCCC2)C(=O)NC2CC2)s1,0.845,0.992,0.838,0.778
CCOc1ccc(Cc2cc([C@@H]3O[C@H](SC)[C@@H](O)[C@H](O)[C@H]3O)ccc2Cl)cc1 [Sotagliflozin (LX4211)],0.825,1.02,0.592,0.694
COC(=O)C[C@H](NC(=O)[C@H](C)NC(=O)[C@@H](NC(=O)OCc1ccccc1)C(C)C)C(=O)CF,0.89,1.14,0.837,1.1
CNC(=O)c1ccccc1Nc1nc(Nc2ccc(N3CCOCC3)cc2OC)ncc1Cl,0.85,0.837,0.292,0.206
COc1cc(N2CCC(N)CC2)ccc1Nc1ncc(Cl)c(-c2c[nH]c3ccccc23)n1,0.359,0.386,0.0459,0.0363
CCOc1cc(N2CCC(O)CC2)ccc1Nc1ncc2c(n1)N(C)c1ccccc1C(=O)N2C,0.651,0.842,0.539,0.531
CN(N=O)C(=O)NC1C(O)OC(CO)C(O)C1O (configuration not stated) [Streptozotocin (STZ)],1.1,1.2,0.905,1.2
C/C(=N\NC(=O)c1cccc(S(=O)(=O)N2CCOCC2)c1)c1cc(Cl)ccc1O,0.348,0.356,0.242,0.136
COc1cc(-c2cc(-c3ccc(N4CCNCC4)cc3)cnc2C)cc(OC)c1OC,0.714,1.02,0.834,0.772
COc1ccc(-c2cnc3c(-c4cccc5ncccc45)cnn3c2)cc1,1.18,1.28,1.1,1.2
c1cc(-c2cnn3cc(-c4ccc(N5CCNCC5)cc4)cnc23)c2cccnc2c1,0.0431,0.069,0.0409,0.021
CNC(=O)c1cccc(-c2ccc3c(N4CCOC[C@@H]4C)nc(N4CCOC[C@@H]4C)nc3n2)c1,0.277,0.218,0.201,0.237
CCCCCCCCc1ccc(CCC(N)(CO)CO)cc1 [Fingolimod (FTY720) HCl],0.722,1.02,0.0372,0.0418
CCCCCCCc1ccc(CCc2cccc(O)c2C(=O)O)cc1,0.825,1.04,0.896,0.765
CCCCCCCCCCCCc1ccc(S(=O)(=O)Nc2nncs2)cc1,0.997,1.07,0.843,0.966
CCCCc1nc2cc(/C=C/C(=O)NO)ccc2n1CCN(CC)CC [Pracinostat (SB939)],0.146,0.22,0.0823,0.0879
O=C1NC(=O)/C(=C/c2ccc3nccc(-c4ccncc4)c3c2)S1,0.556,0.7,0.21,0.219
CCCCCCCCCCCCCCCC[N+](C)(C)C [Cetrimonium Bromide (CTAB)],0.311,0.295,0.0593,0.0171
CCCCCCCCCCCCCCCCO [1-Hexadecanol],0.833,1.09,0.879,1.1

SMILES,fractional viability [1],fractional viability [2],fractional viability [3],fractional viability [4]
CCCCCCCCCCCC[N+](C)(C)CCOc1ccccc1 [Domiphen Bromide],0.558,0.882,0.0673,0.0826
COc1ccc(-n2c(SCCCN3C(=O)c4cccc5cccc(c45)C3=O)nnc2-c2ccncc2)cc1,0.722,0.945,0.895,0.738
Nc1nccc(Oc2ccc(NC(=O)c3c[nH]cc(-c4ccc(F)cc4)c3=O)cc2F)c1Cl,1.09,1.05,0.598,0.808
CC1(C)CCC2=C(O1)c1ccccc1C(=O)C2=O [Beta-Lapachone],0.128,0.0912,0.0219,0.023
CC1=CC(=O)c2ccccc2C1=O [Menadione],0.872,1.1,0.952,0.951
N#C/C(=C(/N)Sc1ccc(N)cc1)c1ccccc1C(F)(F)F,0.881,0.905,0.626,0.785
OC[C@H]1O[C@@H](c2ccc(Cl)c(Cc3ccc(O[C@H]4CCOC4)cc3)c2)[C@H](O)[C@@H](O)[C@@H]1O,0.8,1.06,0.788,0.819
Oc1cc2c(cc1O)[C@@H]1c3ccc(O)c(O)c3OC[C@]1(O)C2 [Hematoxylin],0.878,1.11,0.861,0.977
CCOC(=O)[C@H](CCc1ccccc1)N[C@H]1CS[C@H](c2cccs2)CN(CC(=O)O)C1=O [Temocapril HCl],0.889,1.23,0.83,1.04
CC(C)c1cc(-c2n[nH]c(=O)n2-c2ccc3c(ccn3C)c2)c(O)cc1O [Ganetespib (STA-9090)],0.299,0.204,0.248,0.206
Cc1[nH]c(/C=C2\C(=O)Nc3ccc(S(=O)(=O)N(C)c4cccc(Cl)c4)cc32)c(C)c1C(=O)N1CCN(C)CC1,1.02,0.999,0.152,0.189
Cc1[nH]c(/C=C2\C(=O)Nc3ccc(S(=O)(=O)Cc4c(Cl)cccc4Cl)cc32)c(C)c1C(=O)N1CCC[C@@H]1CN1CCCC1,0.317,0.279,0.0474,0.0167
CN(C)S(=O)(=O)c1ccc2c(c1)/C(=C/c1cc3c([nH]1)CCCC3)C(=O)N2,0.562,0.815,0.234,0.264
CCOC(=O)c1ccc(NC(=O)O[C@H]2[C@H](OC(=O)Nc3ccc4c(c3)OCO4)[C@@H](OC(=O)Nc3ccc4c(c3)OCO4)[C@@H](OC)O[C@@H]2CO)cc1,0.821,1.04,0.616,0.615
CCCCCCCCC/C(=C\C1=C(C)C(=O)C(OC)=C(OC)C1=O)C(=O)O,0.847,0.878,0.855,0.701
Cc1ccc(-n2sc(=O)n(Cc3ccc(F)cc3)c2=O)cc1,0.995,1.11,0.469,0.618
Cn1sc(=O)n(Cc2ccccc2)c1=O,0.797,0.735,0.0256,0.00748
O=C(NC[C@H](O)CN1CCc2ccccc2C1)c1cc(NC2COC2)ncn1,0.764,0.899,0.604,0.662
